For 11 compounds, Potency and Z-AUC results are on record in PubChem BioAssay (NCATS).

Assay [1] can be described thus: Quantitative High-Throughput drug screen in 47 multiple myeloma cell lines against the NCATS MIPE library collection: KMS34_JCRB cell viability assay (AID 1918985). Further: nearly all actives have a fitted effect of over 40% in size. The essentials:
(§1)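 Viability after 48 h drug exposure was measured as ATP-dependent luminescence. Cells, 500 per well, sat at 37 °C under 5% CO2; DMSO wells set 100%, media-only wells 0%.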

Assay [2] in a line: Quantitative High-Throughput drug screen in 47 multiple myeloma cell lines against the NCATS MIPE library collection: OCIMY7_PLB cell viability assay (AID 1918987). Further: nearly all actives have a fitted effect of over 65% in size. The gist of the method:
as §1

Assay [3] is described as follows: Quantitative High-Throughput drug screen in 47 multiple myeloma cell lines against the NCATS MIPE library collection: OCIMY5_PLB cell viability assay (AID 1918988). Further: nearly all actives have a fitted effect of over 65% in size. The gist of the method: as §1
Assay [4] can be described thus: Quantitative High-Throughput drug screen in 47 multiple myeloma cell lines against the NCATS MIPE library collection: SKMM1_PLB cell viability assay (AID 1919863). Further: nearly all actives have a fitted effect of over 35% in size. As to conditions: SKMM1 myeloma viability, CellTiter-Glo ATP, 48 h; viability: stronger effect = lower value. The gist of the method: as §1
Background: ATP-based viability assays read luminescence as a measure of living cells.

Assay [5] in a line: Quantitative High-Throughput drug screen in 47 multiple myeloma cell lines against the NCATS MIPE library collection: XG6_PLB cell viability assay (AID 1919865). Further: nearly all actives have a fitted effect of over 40% in size. The essentials:
as §1

The nature of assay [6]: Quantitative High-Throughput drug screen in 47 multiple myeloma cell lines against the NCATS MIPE library collection: XG1_PLB cell viability assay (AID 1919866). Further: nearly all actives have a fitted effect of over 35% in size. The gist of the method:
as §1

Assay [7] is described as follows: Quantitative High-Throughput drug screen in 47 multiple myeloma cell lines against the NCATS MIPE library collection: VP6_DJ cell viability assay (AID 1919867). Further: nearly all actives have a fitted effect of over 40% in size. The essentials: as §1
Assay [8] in a line: Quantitative High-Throughput drug screen in 47 multiple myeloma cell lines against the NCATS MIPE library collection: UTMC2_PLB cell viability assay (AID 1919868). Further: nearly all actives have a fitted effect of over 55% in size. As to conditions: CellTiter-Glo ATP luminescence, 48 h; viability (% of DMSO control): at 45.8 µM (top of the series) unless noted. The gist of the method: as §1
Assay [9] can be described thus: Quantitative High-Throughput drug screen in 47 multiple myeloma cell lines against the NCATS MIPE library collection: PE2_PLB cell viability assay (AID 1919869). Further: nearly all actives have a fitted effect of over 35% in size. The essentials:
as §1

A short description of assay [10]: Quantitative High-Throughput drug screen in 47 multiple myeloma cell lines against the NCATS MIPE library collection: PCM6_Riken cell viability assay (AID 1919870). Further: nearly all actives have a fitted effect of over 30% in size. The gist of the method:
as §1

Assay [11] is described as follows: Quantitative High-Throughput drug screen in 47 multiple myeloma cell lines against the NCATS MIPE library collection: RPMI8226_ATCC cell viability assay (AID 1919871). Further: nearly all actives have a fitted effect of over 30% in size. The gist of the method:
as §1

The nature of assay [12]: Quantitative High-Throughput drug screen in 47 multiple myeloma cell lines against the NCATS MIPE library collection: OPM2_DSMZ cell viability assay (AID 1919872). Further: nearly all actives have a fitted effect of over 30% in size. The gist of the method: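 CellTiter-Glo ATP luminescence gave viability after 48 h compound treatment at 37C of 500 multiple myeloma cells per well. Normalisation used DMSO-only wells as 100% and media-only wells as 0% viability; primary qHTS of approved and investigational drugs.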

A short description of assay [13]: Quantitative High-Throughput drug screen in 47 multiple myeloma cell lines against the NCATS MIPE library collection: KMS11_JCRBsus cell viability assay (AID 1919873). Further: nearly all actives have a fitted effect of over 50% in size. The essentials:
as §1

A short description of assay [14]: Quantitative High-Throughput drug screen in 47 multiple myeloma cell lines against the NCATS MIPE library collection: KMS28BM_JCRB cell viability assay (AID 1919874). Further: nearly all actives have a fitted effect of over 35% in size. The essentials: as §1
Assay [15] can be described thus: qHTS drug screen for cell cycle checkpoint inhibitors in PARPi-resistant BRCA-mutant ovarian cancer cell lines. (AID 1963452; calls by dose curve). As to conditions: PEO1/OlaR viability, CellTiter-Glo luminescence, 96 h; for Z-AUC: stronger effect = lower value. The gist of the method:
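PEO1, PEO4 and PEO1/OlaR ovarian cancer cells, 600 per well, exposed 96 h at 37C to a dilution series. Viability read by CellTiter-Glo luminescence, normalized to DMSO and empty wells; activity summarized as Z-AUC.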
In general terms: Quantitative high-throughput screening tests each substance at several concentrations.

The nature of assay [16]: Quantitative High-Throughput drug screen in 47 multiple myeloma cell lines against the NCATS MIPE library collection: OPM1_PLB cell viability assay (AID 1918989). Further: nearly all actives have a fitted effect of over 40% in size. The essentials:
as §1

Assay [17] can be described thus: Quantitative High-Throughput drug screen in 47 multiple myeloma cell lines against the NCATS MIPE library collection: U266_ATCC cell viability assay (AID 1919864). Further: nearly all actives have a fitted effect of over 35% in size. The essentials: as §1
Setting [18] is: measured here: PEO1 parental Z-AUC.

Inconclusive results are not listed. Calls of active or inactive are those of the source. Unless noted, the call rests on the fitted dose curve; in most records, active means well fitted cell-killing curve with a large enough effect; inconclusive means small, poorly fitted or top-dose-only effect, or effect the other way; inactive means no such curve, though single readings can be large or run the other way.
Potency means the concentration at half of the fitted maximal effect.

On to `O=C(O)c1ccc2cc(-c3ccc(O)c(C45CC6CC(CC(C6)C4)C5)c3)ccc2c1`, for which the Potency was 13.2 µM (active) in assay [1]; 0.105 µM (active) in [2]; 2.96 µM (active) in [3]; 4.18 µM (active) in [4]; 0.132 µM (active) in assay [5]; 0.526 µM (active) in [6]. Also, the Potency in assay [7] was 13.2 µM (active); in assay [8] it was 0.264 µM (active); in assay [9], 1.48 µM (active); in assay [10] it was 16.6 µM (active); in [11], 11.8 µM (active); in [12], 23.5 µM (active). Also, the values for the Potency in [13] and in assay [14] were 1.48 µM (active) and 1.32 µM (active), respectively. Also, the Z-AUC in [15] is -0.815 (inactive); in assay [15] (setting [18]) it was -1.55; in assay [15] (measured here: PEO4 Z-AUC), -1.16.
`CCCCOc1c(C(=O)c2c(F)cc(C)cc2F)cnc2n[nH]cc12`: the Potency in assay [1] is 2.35 µM (active); in [2], 4.18 µM (active); in assay [16] it was 11.8 µM (active); in assay [17], 13.2 µM (active); in assay [5] it was 2.35 µM (active); in assay [7], 3.32 µM (active). In addition, the Potency was 3.32 µM (active) in assay [8]; 3.72 µM (active) in assay [9]; 2.64 µM (active) in assay [10]; 5.9 µM (active) in assay [11]; 7.43 µM (active) in [12]; 2.64 µM (active) in assay [13]. Further, the Potency in assay [14] was 2.96 µM (active). Also, the values for the Z-AUC in [15], in assay [15] (setting [18]) and in assay [15] (measured here: PEO4 Z-AUC) were 0.41 (inactive), 0.585 and -0.136, respectively.
With `C=C1C(=CC=C2CCCC3(C)[C@@H]([C@H](C)C=CC=CC(O)(CC)CC)CC[C@@H]23)C[C@@H](O)C[C@@H]1O` (stereo not given in full), the Potency in assay [1] is 20.9 µM (active); in assay [2] it was 29.6 µM (active); in assay [16], 18.7 µM (active); in [17], 23.5 µM (active); in [5] it was 18.7 µM (active); in [6] it was 20.9 µM (active). Moreover, the Potency in [7] is 10.5 µM (active); in [9] it was 23.5 µM (active); in assay [10], 33.2 µM (active); in assay [11] it was 26.4 µM (active); in assay [13], 23.5 µM (active); in assay [14], 20.9 µM (active).
Regarding `CCC(=C(c1ccccc1)c1ccc(OCCN(C)C)cc1)c1ccccc1`, the Potency entry in [1] was “inactive”. Moreover, the Potency was 20.9 µM (active) in [2]; 20.9 µM (active) in assay [16]; 20.9 µM (active) in assay [5]; 16.6 µM (active) in [6]; 20.9 µM (active) in assay [7]; 26.4 µM (active) in assay [9]. Also, the figures for the Potency in assay [10], in assay [13] and in [14] were 23.5 µM (active), 20.9 µM (active) and 20.9 µM (active), respectively.
In the case of `O=C(O)c1ccc2c(c1)nc(Nc1cccc(Cl)c1)c1ccncc12`, the Potency in assay [1] is 10.5 µM (active); in assay [2], 2.35 µM (active); in assay [16], 9.35 µM (active); in [4], 10.5 µM (active); in [17] it was 5.26 µM (active); in assay [5], 3.72 µM (active). Besides, the Potency in assay [7] is 5.9 µM (active); in [8], 2.64 µM (active); in [9] it was 2.64 µM (active); in assay [12], 20.9 µM (active); in assay [13], 7.43 µM (active). Besides, the figures for the Z-AUC in assay [15], in assay [15] (setting [18]) and in [15] (measured here: PEO4 Z-AUC) were -0.0299 (inactive), -0.574 and -0.726, respectively.
On to `COc1cc2c(Oc3ccc(-c4cnc(Nc5ccc(F)cc5)n(C)c4=O)cc3F)ccnc2cc1OCCCN1CCOCC1`, for which the Potency was 18.7 µM (active) in assay [1]; 7.43 µM (active) in assay [2]; 6.62 µM (active) in [16]; 20.9 µM (active) in assay [17]; 7.43 µM (active) in [6]; 2.64 µM (active) in assay [7]. Moreover, the Potency in assay [8] is 5.26 µM (active); in assay [9] it was 14.8 µM (active); in [10], 7.43 µM (active); in [13] it was 0.935 µM (active); in assay [14], 4.18 µM (active). Besides, the Z-AUC is -1.38 (inactive) in assay [15], -0.565 in assay [15] (setting [18]) and -0.285 in assay [15] (measured here: PEO4 Z-AUC).
Take `CC(C)(C)OC(=O)Nc1ccc(-c2cc(C(=O)NCCCCCCC(=O)NO)no2)cc1`: the Potency is 2.35 µM (active) in assay [1]; 1.32 µM (active) in assay [2]; 1.87 µM (active) in assay [16]; 2.09 µM (active) in [4]; 2.96 µM (active) in assay [17]; 3.72 µM (active) in assay [5]. The Potency in assay [6] was 1.87 µM (active); in assay [7], 0.833 µM (active); in assay [8], 0.59 µM (active); in assay [9], 2.64 µM (active); in [10], 1.87 µM (active); in assay [11], 3.32 µM (active). Moreover, the Potency in assay [12] is 2.64 µM (active); in [13], 1.48 µM (active); in [14], 1.05 µM (active). For the same compound, the figures for the Z-AUC in assay [15], in assay [15] (setting [18]) and in assay [15] (measured here: PEO4 Z-AUC) were -0.0304 (inactive), 0.0473 and 0.196, respectively.
As to `CCOc1cc2ncc(C#N)c(Nc3ccc(F)c(Cl)c3)c2cc1NC(=O)C=CCN(C)C`, the Potency in [1] was 4.69 µM (active); in assay [2] it was 0.0743 µM (active); in assay [16] it was 11.8 µM (active); in assay [17], 18.7 µM (active); in [6], 10.5 µM (active); in assay [7] it was 4.69 µM (active). In addition, the Potency is 0.296 µM (active) in assay [8]; 5.9 µM (active) in [9]; 1.66 µM (active) in [10]; 10.5 µM (active) in assay [11]; 14.8 µM (active) in assay [12]; 2.64 µM (active) in assay [13]. Besides, the Potency in assay [14] was 3.32 µM (active).
Turning to `CNC(=O)CN1CCC(Oc2cc3c(Nc4cccc(Cl)c4F)ncnc3cc2OC)CC1`, the Potency in assay [1] was 0.0372 µM (active); in assay [2], 0.0833 µM (active); in assay [16], 0.0332 µM (active); in [4] it was 0.0264 µM (active); in [6] it was 0.0235 µM (active); in [7] it was 0.0187 µM (active). Further, the Potency is 0.0332 µM (active) in assay [8]; 0.0235 µM (active) in [10]; 0.0833 µM (active) in assay [12]; 0.0372 µM (active) in assay [13]; 0.0187 µM (active) in assay [14]. The Potency result in assay [17] and in [5] was “inactive” throughout. The Z-AUC in assay [15] is 0.332 (inactive); in [15] (setting [18]), 0.682; in assay [15] (measured here: PEO4 Z-AUC), 0.199.
As to `COc1cc2ncnc(Nc3ccc(F)c(Cl)c3)c2cc1NC(=O)C=CCN1CCCCC1`, the Potency in [1] is 26.4 µM (active); in assay [2], 1.32 µM (active); in assay [16], 7.43 µM (active); in assay [4], 20.9 µM (active); in [17] it was 1.18 µM (active); in [5] it was 4.18 µM (active). Besides, the Potency in assay [7] is 5.9 µM (active); in assay [8], 10.5 µM (active); in [9], 6.62 µM (active); in assay [10], 3.32 µM (active); in assay [13], 8.33 µM (active); in assay [14], 6.62 µM (active).
With `O=C(NC1CCNCC1)c1[nH]ncc1NC(=O)c1c(Cl)cccc1Cl`, the Potency in [1] was 0.418 µM (active); in [2], 3.72 µM (active); in assay [16], 1.87 µM (active); in assay [4], 0.526 µM (active); in assay [17], 0.187 µM (active); in assay [5], 0.469 µM (active). Further, the Potency in assay [6] is 0.833 µM (active); in assay [7], 0.59 µM (active); in assay [8], 0.662 µM (active); in assay [9], 0.833 µM (active); in assay [10], 0.166 µM (active); in assay [11], 1.05 µM (active). Moreover, the Potency was 0.526 µM (active) in [12], 0.332 µM (active) in assay [13], 0.264 µM (active) in assay [14] and 0.977 µM (active) in assay [15]. In addition, the figures for the Z-AUC in assay [15] (setting [18]) and in [15] (measured here: PEO4 Z-AUC) were -1.49 and -1.05, respectively.
